# Data taken from PubChem BioAssay (NCATS).
# Values without a mark were called inactive. Calls follow the shape of the dose curve; as a rule, active = well fitted inhibition curve with a large enough effect; inconclusive = small, poorly fitted or top-dose-only effect; inactive = flat fitted curve, though single readings scatter.
# Tested on: Nanoluciferase (engineered Oplophorus gracilirostris luciferase)
# Assay: Primary Nanoluciferase (NLuc) qHTS assay for identification of artifact compounds. (AID 1845222);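 also: NLuc secreted into diluted conditioned medium of S16 cells; 0% = DMSO and -100% = no enzyme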
# Details: NLuc-conditioned medium, Nano-Glo luminescence, 5 min; series mostly up to 54.1 µM; activity, negative = inhibition: at the top concentration
# How it was run: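 NLuc from S16 cell medium (1:55) plus test compounds, 15 min, room temperature. Luminescence after Nano-Glo (1:100) addition, 5 min.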
row,SMILES,"activity, negative = inhibition"
1,O=C(O)C(O[C@@H]1O[C@H](CO[C@@H]2O[C@H](CO)[C@@H](O)[C@H](O)[C@H]2O)[C@@H](O)[C@H](O)[C@H]1O)c1ccccc1 (stereo partly specified),0% [at 25.7 µM]
2,O=C(CC(c1ccccc1)c1ccccc1)N1CCN(C(c2ccccc2)c2ccccc2)CC1,-11.3%
3,CS(=O)(=O)N(CC(=O)NCC1CC1)c1cc(C(F)(F)F)ccc1Cl,-9.07%
4,CCOc1cc(C(=O)N2CCC(N3CCN(C)CC3)CC2)ccc1Nc1ncc2c(n1)N(C1CCCC1)c1ccccc1C(=O)N2C,0.776%
5,Cc1cc(C(=O)Nc2cccc(C(=O)Nc3cccc(C(F)(F)F)c3)c2)on1,-7.69%
6,O=C(CCc1nnc2n(Cc3ccc(Cl)cc3)c(=O)c3ccccc3n12)NCCC1=CCCCC1,-9.75%
7,CC(C)=CCC[C@](C)(O[C@@H]1O[C@H](CO)[C@@H](O)[C@H](O)[C@H]1O)[C@H]1CC[C@]2(C)[C@@H]1[C@H](O)CC1[C@@]3(C)CC[C@H](O)C(C)(C)C3[C@@H](O[C@@H]3O[C@H](CO)[C@@H](O)[C@H](O)[C@H]3O)C[C@]12C (stereo partly specified),0% [at 25.7 µM]
8,CC(C)(C)c1ccc(S(=O)(=O)NCc2ccc(C(=O)Nc3cccnc3)cc2)cc1,-7.72%
9,C[C@@H]1C[C@H]2O[C@@H]2/C=C\C=C\C(=O)Cc2c(Cl)c(O)cc(O)c2C(=O)O1,-2.67% [at 11.6 µM]
10,C=C1CC2C(C)(CCC(=O)O)C(C(C)(C)O)CCC2(C)C2C(=O)OC(C)(C(=O)OC)C(=O)C12C (stereo unspecified),-6.56% [at 25.7 µM]
11,O=C(O)CC1CCC(c2ccc(-c3ccc4nc(C(=O)NCc5ccc(OC(F)(F)F)cc5)cn4c3)cc2)CC1 (stereo unspecified),-6.68%
